“And” between values parts separate entries of the source, which are not always exact repeats. Equal values may be shown once. The whole screen tested about 390,000 compounds, of which about 820 (0.21%) were called active. Inconclusive results (about 3%) are left out. Calls come from the whole dose curve; as a rule, active = well fitted inhibition curve with a large enough effect; inconclusive = small, poorly fitted or top-dose-only effect, or another doubt; inactive = no such curve, though single readings can be large or run the other way. The entries come from a sample that favours actives as a whole. A call without a number means that no potency is given here. The source holds several records for some structures; these can differ, active in one and inactive in another.
Each compound was assayed against Histone acetyltransferase KAT2A (Homo sapiens) (UniProt Q92830) (assay: qHTS Assay for Inhibitors of GCN5L2). Settings: GCN5L2 HAT assay, ThioGlo1 CoA-SH fluorescence; series mostly up to 58.9 µM.
Sequence of Histone acetyltransferase KAT2A (Homo sapiens) (Q92830 whole entry, looked up): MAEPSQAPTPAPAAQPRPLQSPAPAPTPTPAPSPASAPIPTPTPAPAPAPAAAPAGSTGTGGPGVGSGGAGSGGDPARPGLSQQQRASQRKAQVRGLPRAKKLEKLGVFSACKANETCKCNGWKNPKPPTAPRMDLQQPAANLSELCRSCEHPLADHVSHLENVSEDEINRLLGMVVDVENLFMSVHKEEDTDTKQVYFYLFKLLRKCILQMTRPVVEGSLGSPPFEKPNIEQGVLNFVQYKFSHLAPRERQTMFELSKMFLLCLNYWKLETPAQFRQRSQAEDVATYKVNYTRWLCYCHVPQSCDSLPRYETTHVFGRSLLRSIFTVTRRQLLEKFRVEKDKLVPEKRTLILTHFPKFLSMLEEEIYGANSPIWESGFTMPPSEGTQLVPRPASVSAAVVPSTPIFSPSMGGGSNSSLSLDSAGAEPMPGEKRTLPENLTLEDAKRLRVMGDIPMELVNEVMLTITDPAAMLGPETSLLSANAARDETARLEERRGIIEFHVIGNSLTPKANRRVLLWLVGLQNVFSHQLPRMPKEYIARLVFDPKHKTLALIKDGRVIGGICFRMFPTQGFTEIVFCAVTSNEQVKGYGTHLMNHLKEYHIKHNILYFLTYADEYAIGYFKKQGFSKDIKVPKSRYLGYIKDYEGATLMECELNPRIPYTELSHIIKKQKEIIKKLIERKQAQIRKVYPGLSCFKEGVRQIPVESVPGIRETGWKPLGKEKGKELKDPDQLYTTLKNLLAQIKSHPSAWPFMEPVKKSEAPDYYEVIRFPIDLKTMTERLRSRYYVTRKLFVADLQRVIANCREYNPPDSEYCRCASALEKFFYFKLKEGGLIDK
Source text: Histone acetyltransferase (HAT) enzymes transfer a […] group from acetyl-coenzyme A to the epsilon-amino group of conserved lysine residues of N-terminal histone tails. Acetylation results in charge neutralization of this positively charged amino acid, decreasing interactions with the […] backbone and making the DNA more accessible for transcription. HATs have been recognized as an emerging drug target for treatment of cancer, diabetes, asthma, chronic obstructive pulmonary disease, cardiac disease, and viral infection. Protein identified with HAT activity include the […] like 2 (GCN5L2, a.ka. Histone acetyltransferase KAT2A) which acetylates histone H3 at Lys9, 14, 18, 13, and to lesser extent histones H4 and H2B. This activates transcription of the gene by modulating chromatin structure and installing the acetyllysine recognition mark for bromodomain-containing coactivator proteins.
A quantitative high throughput screen was developed to identify small molecule inhibitors. The assay is based on the principle that it measures formation of reduced CoA with the pro-fluorescent maleimide derivative ThioGlo1 that becomes fluorescent upon reaction with the free thiol of CoA.
A large number of artifacts are expected in this primary screen, compounded by the assay format (fluorescent artifacts) and by the high top concentration tested for each substance. This BioAssay data deposition should be used with caution, and counterscreen and secondary assay validation is essential since very few actives from the primary screen are expected to be true inhibitors of GCN5L2.
[2] Yasgar, et al. Compound Management for Quantitative High-Throughput Screening. JALA. 2008 Apr;13(2):79-89.
[3] Inglese, et al. Quantitative high-throughput screening: a titration-based approach that efficiently identifies biological activities in large chemical libraries. Proc Natl Acad Sci. 1;103(31):11473-8. 2006. PMID: 16864780
NIH Molecular Libraries Probe Production Network [MLPCN]
NIH Chemical Genomics Center [NCGC]
Structural Genomics Consortium (SGC)
To each well of a 1,536w plate, 3ul of GCN5L2 (final concentration 20nM, in 50mM HEPES, 0.1mM EDTA (pH 7.5), 0.01% Tween-20 buffer) are added using a Kalypsys dispenser. Only buffer is added to some wells as a control. A Kalypsys pin-tool transferred 23nl of library compound solution in DMSO to each well, as well as the control inhibit garcinol. . Following a 15 min incubation of enzyme with compounds at room temperature, 1ul mixture of ThioGlo1 (50uM final), H3(1-25) peptide (75uM final), and Acetyl-CoA (70uM final) is added. Plates are read immediately on the ViewLux (PerkinElmer) (Ex340nm/Em540nm) for a 0 min read, incubated for 20 min at room temperature, and read again on the ViewLux with the same settings. The initial read was carried out to identify compounds that are potentially fluorescent.
Potency is the fitted concentration of half-maximal effect.

| Structure (SMILES) | Potency |
| --- | --- |
| C[C@]12O[C@H](C[C@@]1(O)C(=O)O)n1c3ccccc3c3c4c(c5c6ccccc6n2c5c31)CNC4=O | inactive |
| CC(=O)[O][Sn]([c]1ccccc1)([c]1ccccc1)[c]1ccccc1 | 4.47 µM (active) |
| CC(=O)c1c(O)c(C)c(O)c(Cc2c(O)c3c(c(C(=O)/C=C\c4ccccc4)c2O)OC(C)(C)C=C3)c1O | 35.5 µM (active) |
| COc1ccc(N2C(=O)/C(=C/c3ccco3)C(=O)NC2=S)cc1 | 17.8 µM (active) |
| CC(C)(O)c1[se]c2ccccc2c1I | inactive |
| N#CC(C#N)=Cc1cc(O)c(O)c([N+](=O)[O-])c1 | inactive |
| CN(C)[C@@H]1C(=O)C(C(N)=O)=C(O)[C@@]2(O)C(=O)C3=C(O)c4c(O)cccc4[C@@](C)(O)C3CC12 (some centres not stated) | inactive |
| COc1ccc2c3c1O[C@H]1C[C@@H](O)C=C[C@@]31CCN(C)C2 | inactive |
| CC(=O)c1c(O)c(C)c(O)c(Cc2c(O)c3c(c(C(=O)/C=C/c4ccccc4)c2O)OC(C)(C)C=C3)c1O | inactive and 11.2 µM (active) |
| CC(C)C(N)C(=O)OCCOCn1cnc2c(=O)[nH]c(N)nc21 (configuration not stated) | inactive |
| CN1CCCC(=C(c2cccs2)c2cccs2)C1 | inactive |
| CN(C)C[C@H]1CCCC[C@]1(O)c1cccc(O)c1 | inactive |
| CC(C)(Cc1c[nH]c2ccc(Cl)cc12)NCCOc1ccccc1OCC1CC1 | inactive |
| CCC(C)C(=O)O[C@@H]1C[C@@]2(C)C(c3ccoc3)OC(=O)CC23OC2(C)O[C@@]14[C@@]1(C)C(CC(=O)OC)C5(C)CC1(O)C(O)(C5OC(=O)C1(C)OC1C)C(OC(C)=O)[C@@]34O2 (some centres not stated) | inactive |
| CO[C@@H]1C[C@@H](C[C@H]2CC[C@H](C)[C@@H]([C@@H](C)C(=O)O)O2)O[C@]2(O[C@](C)([C@H]3CC[C@@](C)(C4OC([C@H]5O[C@@](O)(CO)[C@H](C)C[C@@H]5C)C[C@@H]4C)O3)C[C@H]2C)[C@@H]1C (some centres not stated) | inactive |
| COC([CH2][Hg])CNC(=O)c1ccccc1OCC(=O)O (configuration not stated) | 0.891 µM (active) |
| COc1ccc2c3c1OC1CC(O)C=C[C@@]31CCN(C)C2 (some centres not stated) | inactive |
| C[C@]12CC[C@@H]3c4ccc(O)cc4C[C@@H](CCCCCCCCCS(=O)CCCC(F)(F)C(F)(F)F)C3[C@@H]1CC[C@@H]2O (some centres not stated) | inactive |
| C=CCN1CCC2(C)c3cc(O)ccc3CC1[C@@H]2C (some centres not stated) | inactive |
| CCOc1ccc(S(=O)(=O)NCc2ccc3c(c2)OCO3)cc1C | inactive |
| CCCCC/C=C\C/C=C\C/C=C\C/C=C\CCCCCC(=O)NCCO | inactive |
| CC(C)(c1ccc(OC[C@@H]2CO2)cc1)c1ccc(OC[C@H]2CO2)cc1 | inactive |

From PubChem BioAssay AID504327 (National Center for Advancing Translational Sciences (NCATS), 2011)
